Where “and” joins values, the source holds several entries; their conditions need not be identical. Equal entries are not always repeated. The campaign covered roughly 16,000 compounds. About 5,700 (36%) were called active. Inconclusive results (about 24%) are left out. The list shows a part of the results. Unmarked numbers belong to inactive results. The call rests on the fitted dose curve; in most records, active means well fitted curve in the direction sought with a large enough effect; inconclusive means small, poorly fitted or top-dose-only effect, or effect the other way; inactive means no such curve, though single readings can be large or run the other way.

As usually defined, the AC50 is the concentration at which the activity in the assay is half-maximal.
On the % scale 0 is the no-effect control and ±100 the full control effect.

The target of this experiment is Cytochrome P450 1A2 (Homo sapiens) (UniProt P05177). Kind of experiment: Cytochrome panel assay with activity outcomes. Conditions: recombinant CYP, pro-luciferin dealkylation, luminescence, p450-cyp1a2; series mostly up to 57.1 µM; activity, negative = inhibition: at the top concentration.
Chain of Cytochrome P450 1A2 (Homo sapiens) (P05177 whole entry, looked up): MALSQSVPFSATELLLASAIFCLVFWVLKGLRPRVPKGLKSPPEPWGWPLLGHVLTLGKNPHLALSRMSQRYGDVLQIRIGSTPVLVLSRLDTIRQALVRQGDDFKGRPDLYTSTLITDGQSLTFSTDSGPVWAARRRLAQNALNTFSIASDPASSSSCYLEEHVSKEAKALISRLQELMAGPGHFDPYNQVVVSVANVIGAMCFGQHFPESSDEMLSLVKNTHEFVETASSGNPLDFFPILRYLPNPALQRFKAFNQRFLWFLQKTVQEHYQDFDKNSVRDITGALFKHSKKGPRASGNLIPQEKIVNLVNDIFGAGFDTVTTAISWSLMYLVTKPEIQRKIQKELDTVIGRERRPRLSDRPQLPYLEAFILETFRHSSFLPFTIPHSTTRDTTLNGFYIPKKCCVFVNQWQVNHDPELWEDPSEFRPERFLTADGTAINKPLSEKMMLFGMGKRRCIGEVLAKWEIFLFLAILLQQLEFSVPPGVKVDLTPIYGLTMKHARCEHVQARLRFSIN
`O=C(COC(=O)c1ccccc1Nc1cccc(C(F)(F)F)c1)NCc1ccco1`: the AC50 was 5.01 µM (active). `CCCOc1ccc(/C=C/C(=O)Nc2ccc([N+](=O)[O-])cc2C)cc1`: the “activity, negative = inhibition” value was -11.5%. With `N=C1/C(=C/c2cccs2)C(=O)N=C2SN=C(SCc3ccccc3)N12`, the AC50 is 15.8 µM (active). For the molecule `OCc1ccc(-c2nn(Cc3ccccc3)c3ccccc23)o1`, the AC50 was 1.58 µM (active).

For the molecule `O=C(Nc1ccc(F)cc1)c1ccc(-n2ccnc2)nc1`, the AC50 is 0.501 µM (active). Regarding `COCCNC(=O)COC(=O)/C=C/c1cnc2ccccc2n1`, the AC50 is 7.08 µM (active). Turning to `Cn1c(=O)n(C)c2cc(S(=O)(=O)O)ccc21`, the “activity, negative = inhibition” value was 8.35%.

Take `O=C(Nc1ccc2nc(SCc3ccc(Cl)cc3)sc2c1)c1ccccc1C(=O)N1CCOCC1`: the “activity, negative = inhibition” value is -12.7%. For the molecule `Cc1ccc(S(=O)(=O)n2c3ccccc3c3nnc(C(=O)c4ccccc4)nc32)cc1`, the activity, negative = inhibition was -2.9% [at 11.4 µM]. Regarding `CN(C)c1ccc(N=Cc2nc(-c3ccccc3)oc2O)cc1`, the half-maximal activity concentration (AC50) was 0.398 µM (active). For the molecule `COc1ccc(NC(=O)c2cccs2)c([N+](=O)[O-])c1`, the AC50 is 3.16 µM (active).

For `CCCCOC(=O)c1ccc(O)cc1`, the AC50 was 0.0794 µM (active). On to `CCSC[C@@H](N)C(=O)O`, for which the “activity, negative = inhibition” value was -1.61% [at 2.29 µM]. In the case of `COc1ccccc1CN1CC2(CCN(S(=O)(=O)c3ccccc3)CC2)C1`, the “activity, negative = inhibition” value is 18.1%.

As for `CCN1C/C(=C\c2cccc(C)c2)c2nc3ccccc3c(C(=O)O)c2C1`, the “activity, negative = inhibition” value is 5.47%. In the case of `Cn1c(=O)c(C(=O)CN2CCOCC2)c(N)n(Cc2ccccc2)c1=O`, the “activity, negative = inhibition” value is 7.04%. As to `COc1cc2c(c(O)c1OC)C(=O)C(OC)CCC2` (configuration not stated), the AC50 is 12.6 µM (active). For the molecule `O=C(c1cnccn1)N1CCC2(CC1)CN(c1ccccn1)C2`, the “activity, negative = inhibition” value is -12.9%. `CN(C)c1ncnc2ccc(-c3ccccc3C(F)(F)F)cc12`: the AC50 is 0.631 µM (active).

For `Cc1nc2c(C(=O)NCc3ccc4c(c3)OCO4)c[nH]n2c(=O)c1Cc1ccccc1F`, the AC50 is 12.6 µM (active).

Regarding `O=C(CSc1nc2ccccc2s1)NNC(=S)Nc1ccc(Br)cc1`, the AC50 is 5.01 µM (active). As to `Cc1ccc(C(=O)NNC(=S)NC(=O)c2ccc(Cl)cc2)cc1`, the “activity, negative = inhibition” value is -10.7%. In the case of `Cc1noc(C)c1C(=O)N1CCC[C@@]2(CCN(c3ncccn3)C2)C1`, the “activity, negative = inhibition” value is -11.1%. As to `COc1cccc(-c2cc(NCc3cnc(C)cn3)ncn2)c1`, the AC50 was 5.01 µM (active). Turning to `CC(C)CO/N=C1/C[C@@H](O)[C@@H](O)[C@@H]2[C@H]3C(=O)N(c4ccc(F)cc4F)C(=O)[C@@H]3CC[C@H]12`, the activity, negative = inhibition was 0.352% [at 11.4 µM]. Turning to `CC1CCN(CC(=O)Nc2cccc([N+](=O)[O-])c2)CC1`, the “activity, negative = inhibition” value is -27.6%. Turning to `O=C1c2ccccc2C(=O)N1CCCSc1ccccc1`, the half-maximal activity concentration (AC50) was 1 µM (active). Turning to `COC(=O)c1cc(OC)c(OC)cc1NC(=O)CSc1ccccc1`, the AC50 was 1.78 µM (active). As for `O=C(CSc1nc2ccccc2s1)c1sc2sc3ccccc3[n+]2c1O`, the AC50 was 5.01 µM (active).

On to `Cc1ccnc(NS(=O)(=O)c2ccc(NC(=O)C3CCCNC3=O)cc2)n1` (configuration not stated), for which the “activity, negative = inhibition” value is 12.8%. As to `Cc1cc(C)nc(NC(=O)/C=C/c2ccc(Cl)cc2Cl)c1`, the AC50 was 3.16 µM (active). Take `O=C(O)CCc1nc(-c2ccccc2-n2cccc2)no1`: the activity, negative = inhibition was -17.3% [at 2.29 µM].

Consider `CCC(C(=O)c1ccccc1)N(C(=O)c1ccccc1Cl)N1C(=O)C2C3C=CC(C3)C2C1=O` (configuration not stated), for which the “activity, negative = inhibition” value is 4.91%.

Consider `COc1ccc(CCNC(=O)CC(NS(=O)(=O)c2ccc(NC(C)=O)cc2)C(C)C)cc1OC` (configuration not stated), for which the “activity, negative = inhibition” value is -6.9%.

On to `CCOc1ccccc1NC(=O)CN1CCC(NC(=O)c2ccccc2)CC1`, for which the “activity, negative = inhibition” value is -24.7%. Take `CCOc1ccc(-c2nnc3ccc(SC)nn23)cc1`: the AC50 is 1 µM (active). Consider `COc1ccc(CN2CCN(C(=O)CC(C)C)CC2)c(OC)c1OC`, for which the “activity, negative = inhibition” value was 23.3%. With `O=C(CCCn1c(=S)[nH]c2ccc(Br)cc2c1=O)NCC1CCCO1` (configuration not stated), the AC50 was 4.47 µM (active). Consider `Cc1cc(C2(c3cc(C)c(O)c(C(=O)O)c3)OS(=O)(=O)c3ccccc32)cc(C(=O)O)c1O`, for which the “activity, negative = inhibition” value is -9.3% [at 11.4 µM]. As to `Cc1noc(C)c1C(=O)N1CCC[C@@]2(CCN(Cc3ccccc3)C2)C1`, the “activity, negative = inhibition” value is 5.42%. In the case of `C[C@@]1(C(NC(=O)c2ccc(-c3ccccc3)cc2)c2ccc(Cl)cc2)C[C@H]1C1CCCCC1` (some centres not stated), the “activity, negative = inhibition” value is -17.1%.

On to `O=C(O)C(Cc1cccs1)C(=O)O`, for which the activity, negative = inhibition was -2.09% [at 2.29 µM].

Regarding `Cc1ccc2[nH]c(=O)c(NC(N)=S)nc2c1`, the AC50 was 4.47 µM (active). With `Cn1c(=O)c(-c2ccccc2)nc2cnc(Oc3ccccc3)nc21`, the AC50 is 2 µM (active). In the case of `O=C1CC(c2ccc3c(c2)OCO3)CN1` (configuration not stated), the AC50 was 12.6 µM (active). Turning to `CO[C@@H]1COC(=O)C/C=C\[C@H](C)[C@@H](NS(=O)(=O)c2ccc(C)cc2)COC(=O)C/C=C\[C@@H]1C`, the activity, negative = inhibition was -5.33% [at 11.4 µM] and -2.04% [at 11.4 µM]. Take `Cc1sc(NC(=O)/C=C/c2ccc(C(C)C)cc2)c(C#N)c1C`: the “activity, negative = inhibition” value was -4.52%.

The record behind these values is PubChem BioAssay AID1851 (National Center for Advancing Translational Sciences (NCATS), 2009).
